Assay results reported in PubChem BioAssay AID624139 (Broad Institute, 2012).
The campaign covered roughly 17,000 compounds. About 220 (1.3%) were called active. The sample holds actives, similar compounds and a random draw of the others, so the mix is not that of the screen.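 The calls were made as follows: active = spot fluorescence over background significantly raised, with a chance value under 7% in all four replicate spots of the compound; inactive = the rest.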

Biological target: Nuclear factor NF-kappa-B p105 subunit (Homo sapiens) (UniProt P19838)
Sequence (P19838 1-433 limits assumed): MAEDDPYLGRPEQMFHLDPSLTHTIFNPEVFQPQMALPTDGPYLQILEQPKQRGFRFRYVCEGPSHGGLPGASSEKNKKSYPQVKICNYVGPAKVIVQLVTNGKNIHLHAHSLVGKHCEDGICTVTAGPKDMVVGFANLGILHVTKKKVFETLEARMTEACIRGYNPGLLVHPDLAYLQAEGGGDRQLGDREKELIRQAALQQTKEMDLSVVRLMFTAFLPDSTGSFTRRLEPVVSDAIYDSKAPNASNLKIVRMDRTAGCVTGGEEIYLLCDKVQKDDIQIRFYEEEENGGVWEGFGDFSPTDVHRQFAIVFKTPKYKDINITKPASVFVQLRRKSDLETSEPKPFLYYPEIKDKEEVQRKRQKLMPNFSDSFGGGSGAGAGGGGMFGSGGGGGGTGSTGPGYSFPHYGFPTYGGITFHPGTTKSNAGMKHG
Experiment: binders of NF-kB p50 subunit, primary screen, biochemical, small molecule microarray, anti-His fluorescence (AID 624139);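 also: probe protein is his-tagged human p50 processed subunit at 1 µg/ml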
Conditions: anti-His fluorescence binding

Compound	outcome
O=C1O[C@@H](c2ccccc2)[C@@H](c2ccccc2)N2[C@@H](c3ccc(OCCO)cc3)[C@]3(C(=O)Nc4ccc(C#CCCO)cc43)[C@@H](C(=O)O)[C@H]12	inactive
C[C@@H]1CN([C@@H](C)CO)C(=O)c2cc(NS(=O)(=O)c3cn(C)cn3)ccc2O[C@@H](C)CCCCO[C@H]1CN(C)S(=O)(=O)c1cn(C)cn1	inactive
CC1OC(Oc2cc(O)c3c(=O)c(OC4OCC(O)C(O)C4O)c(-c4ccc(O)cc4)oc3c2)C(O)C(O)C1O (configuration not stated)	inactive
C=CCn1c(=O)c(C(=O)NCc2ccccn2)c(O)c2ccccc21	inactive
C[C@H](CO)N1C[C@H](C)[C@@H](CN(C)Cc2ccncc2)Oc2ccc(NC(=O)Nc3ccccc3)cc2C1=O	inactive
O=C1CC(C(=O)Nc2cccc(C(=O)O)c2)C(c2ccccc2)O1 (configuration not stated)	inactive
Cc1ccc(C)c(NC(=O)CCC(=O)O)c1	inactive
Cc1cc(C(=O)Nc2cccc3c2O[C@H](CN(C)C(=O)Nc2ccccc2)[C@@H](C)CN([C@H](C)CO)C3=O)n(C)n1	inactive
COCCCNC(=O)[C@@]1(C)c2ccccc2C(=O)N(Cc2ccc(OC(F)(F)F)cc2)[C@H]1c1ccc(CO)cc1	inactive
C[C@H]1CN([C@@H](C)CO)C(=O)c2cc(NC(=O)C3CC3)ccc2O[C@@H]1CN(C)S(=O)(=O)c1cn(C)cn1	inactive
C[C@H]1CN([C@@H](C)CO)C(=O)CCCn2nncc2CO[C@@H]1CN(C)Cc1ccc(Oc2ccccc2)cc1	inactive
C[C@H](CO)N1C[C@H](C)[C@@H](CN(C)S(=O)(=O)c2cn(C)cn2)Oc2c(NC(=O)C3CC3)cccc2C1=O	inactive
COc1ccc(S(=O)(=O)N(C)C[C@@H]2Oc3ccc(NC(=O)Cc4cn(C)c5ccccc45)cc3C(=O)N([C@H](C)CO)C[C@H]2C)cc1	inactive
COc1ccccc1NC(=O)c1ccc(OCC(=O)O)cc1	inactive
C[C@@H]1CCCCO[C@@H](CN(C)C(=O)Nc2ccccc2)[C@@H](C)CN([C@H](C)CO)C(=O)c2cc(NC(=O)Nc3ccc(F)cc3)ccc2O1	inactive
CC(C)NC(=O)N(C)C[C@@H]1OCCCC[C@@H](C)Oc2ccc(NC(=O)Nc3ccccc3)cc2C(=O)N([C@H](C)CO)C[C@@H]1C	inactive
C[C@@H]1CN([C@@H](C)CO)C(=O)Cc2cc(NC(=O)CCC(F)(F)F)ccc2O[C@@H]1CN(C)C(=O)Nc1cccc2ccccc12	inactive
C[C@@H]1CN([C@H](C)CO)C(=O)CCCn2nncc2CO[C@@H]1CN(C)C	inactive
Cc1noc(C)c1S(=O)(=O)N(C)C[C@H]1OCCCC[C@@H](C)Oc2ccc(NC(=O)CCCN(C)C)cc2C(=O)N([C@H](C)CO)C[C@@H]1C	inactive
Cc1nnc(SCc2ccc(C(=O)c3ccc(Cl)cc3)o2)n1-c1ccccc1	inactive
C[C@@H]1CN([C@H](C)CO)C(=O)Cc2cc(NC(=O)C3CC3)ccc2O[C@H]1CN(C)Cc1ccc2c(c1)OCO2	inactive

Compound	outcome
CC(C)NC(=O)N(C)C[C@H]1Oc2ccc(NS(=O)(=O)c3cn(C)cn3)cc2CC(=O)N([C@@H](C)CO)C[C@H]1C	inactive
CN(C)c1nc(Nc2nc3ccccc3[nH]2)nc(N(C)C)n1	inactive
C[C@H]1CN([C@@H](C)CO)C(=O)CCCn2cc(nn2)CO[C@@H]1CN(C)S(=O)(=O)c1ccc(-n2cccn2)cc1	inactive
C[C@@H]1CN([C@H](C)CO)C(=O)Cc2cc(NC(=O)C3CC3)ccc2O[C@H]1CN(C)Cc1ccc(Cl)c(Cl)c1	active
C[C@H](CO)N1C[C@H](C)[C@@H](CN(C)C)Oc2ccc(N(C)C)cc2C1=O	inactive
C[C@@H]1CN([C@H](C)CO)C(=O)Cc2cc(NC(=O)CCN3CCOCC3)ccc2O[C@H]1CN(C)Cc1ccncc1	inactive
C[C@@H]1CN([C@H](C)CO)C(=O)c2cc(NC(=O)C3CC3)ccc2O[C@@H]1CN(C)C	inactive
C[C@@H]1CN([C@H](C)CO)C(=O)Cc2cc(NC(=O)Cc3ccccc3)ccc2O[C@H]1CN(C)S(=O)(=O)c1cccs1	inactive
C[C@@H]1CN([C@@H](C)CO)C(=O)CCCn2cc(nn2)CO[C@H]1CN(C)S(=O)(=O)c1ccc(-n2cccn2)cc1	inactive
C[C@H](CO)N1C[C@H](C)[C@@H](CN(C)Cc2ccc3c(c2)OCO3)Oc2ccc(NC(=O)Nc3ccc(F)cc3)cc2C1=O	inactive
C[C@@H]1CCCCO[C@H](CN(C)Cc2ccncc2)[C@H](C)CN([C@H](C)CO)C(=O)c2cc(NC(=O)Nc3ccccc3)ccc2O1	inactive
COc1ccc([Si](C)(C)[C@@H]2[C@@H](CCO)O[C@]3(C(=O)N(Cc4ccccc4)c4ccc(N5CCC5=O)cc43)[C@H]2C)cc1	inactive
CC(C)NC(=O)Nc1ccc2c(c1)C(=O)N([C@H](C)CO)C[C@H](C)[C@H](CN(C)C(=O)CCC(F)(F)F)OCCCC[C@H](C)O2	inactive
Cc1sc2nc(SCC(=O)Nc3ccccc3C(F)(F)F)nc(N)c2c1C	inactive
C[C@@H]1CN([C@H](C)CO)C(=O)Cc2cc(NC(=O)CCCN(C)C)ccc2O[C@@H]1CN(C)S(=O)(=O)c1cccs1	inactive
C[C@@H]1CN([C@H](C)CO)C(=O)c2cccc(NC(=O)Nc3ccc(C(F)(F)F)cc3)c2O[C@H]1CN(C)S(=O)(=O)c1ccc(Cl)cc1	inactive
COc1cc(/C(C)=C/C(C)=C\C(=O)O)oc(=O)c1C	inactive
C[C@@H]1CN([C@@H](C)CO)C(=O)Cc2cc(NC(=O)Cc3ccccc3)ccc2O[C@@H]1CN(C)C(=O)Nc1ccc2c(c1)OCO2	inactive
CCOC(=O)c1nnn(-c2nonc2-n2cccc2)c1CN1CCOCC1	inactive
CC(C)NC(=O)Nc1cccc2c1O[C@H](CN(C)Cc1ccccc1)[C@H](C)CN([C@H](C)CO)C2=O	inactive
COc1ccc(C#Cc2ccc3c(c2)[C@]2(C(=O)N3)[C@H](C(=O)N3CCCCCCC3)[C@H]3C(=O)O[C@H](c4ccccc4)[C@H](c4ccccc4)N3[C@@H]2c2ccc(O)cc2)cc1	inactive

Compound	outcome
COc1ccc(NC(=O)O[C@H]2[C@H](OC(=O)Nc3ccc4c(c3)OCO4)[C@@H](OC(=O)Nc3ccc4c(c3)OCO4)[C@@H](OC)O[C@@H]2CO)cc1	inactive
O=C(c1ccc(F)cc1)C1CCN(CCCCc2ccccc2)CC1	inactive
CC(C)NC(=O)Nc1ccc2c(c1)C(=O)N([C@@H](C)CO)C[C@H](C)[C@@H](CN(C)C)O2	inactive
C[C@@H]1CCCCO[C@H](CN(C)C(=O)NC2CCCCC2)[C@H](C)CN([C@@H](C)CO)C(=O)c2cc(NC(=O)C3CCCCC3)ccc2O1	active
S=C(NCc1ccco1)N1CCN(c2ncccn2)CC1	inactive
CC(C)(C)[C@H]1C=C(C(=O)NCc2ccccc2)O[C@@H](OCc2ccc(CO)cc2)C1	inactive
C[C@H]1CCCCO[C@@H](CN(C)C(=O)Nc2ccccc2)[C@@H](C)CN([C@@H](C)CO)C(=O)c2cc(NC(=O)CCC(F)(F)F)ccc2O1	inactive
C[C@@H]1CCCCO[C@@H](CN(C)C(=O)c2ccccc2)[C@H](C)CN([C@@H](C)CO)C(=O)c2cc(NS(C)(=O)=O)ccc2O1	inactive
CC(C)NC(=O)Nc1ccc2c(c1)C(=O)N([C@@H](C)CO)C[C@@H](C)[C@H](CN(C)C(=O)Cc1ccccc1)OCCCC[C@H](C)O2	inactive
C[C@@H]1CN([C@H](C)CO)C(=O)c2cc(N(C)C)ccc2O[C@@H](C)CCCCO[C@@H]1CN(C)C(=O)CCCN(C)C	inactive
C[C@@H]1CCCCO[C@@H](CN(C)C(=O)CCC(F)(F)F)[C@@H](C)CN([C@H](C)CO)C(=O)c2cc(NC(=O)CCC(F)(F)F)ccc2O1	inactive
C[C@@H]1CCCCO[C@@H](CN(C)Cc2ccccc2)[C@H](C)CN([C@H](C)CO)C(=O)c2cc(NS(=O)(=O)c3cccs3)ccc2O1	inactive
C[C@H]1CCCCO[C@H](CN(C)C)[C@@H](C)CN([C@@H](C)CO)C(=O)c2cc(NC(=O)CCCN(C)C)ccc2O1	inactive
C[C@H]1CN([C@@H](C)CO)C(=O)c2cccc(NC(=O)Nc3ccc(C(F)(F)F)cc3)c2O[C@H]1CN(C)C(=O)NC1CCCCC1	active
C[C@@H]1CCCCO[C@H](CN(C)C)[C@@H](C)CN([C@H](C)CO)C(=O)c2cc(N(C)C)ccc2O1	inactive
C[C@@H]1CN([C@@H](C)CO)C(=O)c2cc(NC(=O)Nc3ccc4c(c3)OCO4)ccc2O[C@@H](C)CCCCO[C@@H]1CN(C)Cc1ccccc1	inactive
COc1cc(C)c(C(=O)Oc2cc(C)c(C(=O)Oc3cc(C)c(C(=O)NC(C)C(=O)O)c(O)c3)c(O[C@@H]3O[C@H](CO)[C@@H](O)[C@H](O)[C@H]3OC(C)=O)c2)c(OC)c1 (some centres not stated)	inactive
C[C@H](CO)N1C[C@H](C)[C@H](CN(C)Cc2ccc(C(F)(F)F)cc2)Oc2ccc(NS(C)(=O)=O)cc2C1=O	inactive
COc1ccc(C)cc1S(=O)(=O)N(C)CC(=O)Nc1ccccc1SC	inactive
O=c1[nH]c(CSCCO)nc2c1C1(CCCCC1)Cc1ccccc1-2	inactive
